According to PubChem BioAssay AID1159580 (chemical genetic matrix, 2015):
Out of some 5,500 compounds screened, about 2,000 (36%) were called active. Inconclusive results (about 18%) are left out. This is one part of the list. Unmarked numbers belong to inactive results. Rule as the data show it: active = normalized growth mostly below about 0.91 (no sharp cut-off); inconclusive = no clear call, values can overlap the other calls; inactive = mostly above about 0.92.

Assay: chemical genetic growth profiling, strain panel (AID 1159580);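 also: tested at 20 µM; growth read once vehicle control cultures reached saturation at 30 °C; 1 = growth at the plate median or of vehicle wells; lower values mean less growth of the strain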
Details: S. cerevisiae deletion strains, growth OD
[1] = locus YDL101C, strain DUN1, active compounds read low
[2] = locus YHR030C, strain SLT2, active compounds read low
[3] = locus YJL095W, strain BCK1, active compounds read low
[4] = locus YOR061W, strain CKA2, active compounds read low

SMILES: CCC(CCC(C)C1CCC2C3CC=C4C[C@@H](OC(C)=O)CC[C@]4(C)C3CC[C@]12C)C(C)C (some centres undefined)
- normalized growth (locus YBR021W, strain FUR4, active compounds read low): 0.996
- normalized growth (locus YBR229C, strain ROT2, active compounds read low): 0.99
- normalized growth (locus YCL029C, strain bik1, active compounds read low): 0.996
- normalized growth (locus YDL035C, strain GPR1, active compounds read low): 1.04
- normalized growth (locus YDL074C, strain BRE1, active compounds read low): 1.07
- normalized growth [1]: 0.979
- normalized growth (locus YDL134C, strain PPH21, active compounds read low): 1.01
- normalized growth (locus YDL185W, strain tfp1, active compounds read low): 0.974
- normalized growth (locus YDL192W, strain arf1, active compounds read low): 1
- normalized growth (locus YDR101C, strain arx1, active compounds read low): 1.02
- normalized growth (locus YDR162C, strain NBP2, active compounds read low): 1
- normalized growth (locus YDR318W, strain mcm21, active compounds read low): 0.976
- normalized growth (locus YDR388W, active compounds read low): 0.963
- normalized growth (locus YDR502C, strain sam2, active compounds read low): 0.968
- normalized growth (locus YEL061C, strain CIN8, active compounds read low): 1
- normalized growth (locus YER110C, active compounds read low): 0.968
- normalized growth (locus YER155C, strain BEM2, active compounds read low): 0.981
- normalized growth (locus YER167W, strain BCK2, active compounds read low): 1.01
- normalized growth (locus YGL078C, strain dbp3, active compounds read low): 0.964
- normalized growth (locus YGL086W, strain mad1, active compounds read low): 0.992
- normalized growth (locus YGL248W, strain PDE1, active compounds read low): 0.982
- normalized growth (locus YGR078C, strain PAC10, active compounds read low): 0.989
- normalized growth (locus YGR135W, strain pre9, active compounds read low): 0.945
- normalized growth (locus YGR252W, strain gcn5, active compounds read low): 0.941
- normalized growth [2]: 0.991
- normalized growth (locus YHR079C, strain IRE1 (second series), active compounds read low): 0.977
- normalized growth (locus YHR094C, strain hxt1, active compounds read low): 0.976
- normalized growth (locus YHR129C, strain ARP1, active compounds read low): 0.998
- normalized growth (locus YHR200W, strain rpn10, active compounds read low): 0.975
- normalized growth (locus YIL066C, strain RNR3, active compounds read low): 1.02
- normalized growth (locus YIL073C, strain SPO22, active compounds read low): 1.01
- normalized growth (locus YIL125W, strain kgd1, active compounds read low): 0.987
- normalized growth (locus YIR030C, strain dcg1, active compounds read low): 0.968
- normalized growth [3]: 0.991
- normalized growth (locus YJL134W, strain LCB3, active compounds read low): 0.991
- normalized growth (locus YJL168C, strain set2, active compounds read low): 0.96
- normalized growth (locus YJL187C, strain SWE1 (second series), active compounds read low): 0.979
- normalized growth (locus YJR043C, strain POL32, active compounds read low): 1.05
- normalized growth (locus YKL009W, strain mrt4, active compounds read low): 1.03
- normalized growth (locus YKL068W, active compounds read low): 0.987
- normalized growth (locus YKL085W, strain MDH1 (second series), active compounds read low): 0.989
- normalized growth (locus YKL085W, strain MDH1, active compounds read low): 0.989
- normalized growth (locus YKL190W, strain CNB1, active compounds read low): 1
- normalized growth (locus YKR001C, strain vps1, active compounds read low): 0.995
- normalized growth (locus YLR039C, strain RIC1, active compounds read low): 1.07
- normalized growth (locus YLR058C, strain SHM2, active compounds read low): 1
- normalized growth (locus YLR102C, strain apc9, active compounds read low): 0.978
- normalized growth (locus YLR262C, strain YPT6, active compounds read low): 1.08
- normalized growth (locus YLR268W, strain sec22, active compounds read low): 1.02
- normalized growth (locus YLR330W, strain CHS5, active compounds read low): 0.993
- normalized growth (locus YLR342W, strain FKS1 (second series), active compounds read low): 1.09
- normalized growth (locus YLR371W, strain rom2, active compounds read low): 0.993
- normalized growth (locus YLR418C, strain cdc73, active compounds read low): 0.959
- normalized growth (locus YML016C, strain PPZ1, active compounds read low): 1.01
- normalized growth (locus YML032C, strain rad52, active compounds read low): 1.01
- normalized growth (locus YML124C, strain tub3, active compounds read low): 0.98
- normalized growth (locus YMR078C, strain ctf18, active compounds read low): 0.962
- normalized growth (locus YMR223W, strain ubp8, active compounds read low): 0.992
- normalized growth (locus YMR307W, strain GAS1, active compounds read low): 1.06
- normalized growth (locus YNL067W, strain RPL9B, active compounds read low): 0.974
- normalized growth (locus YNL128W, strain TEP1, active compounds read low): 1.01
- normalized growth (locus YNL233W, strain BNI4, active compounds read low): 0.98
- normalized growth (locus YNL250W, strain rad50, active compounds read low): 0.947
- normalized growth (locus YNL271C, strain bni1, active compounds read low): 0.957
- normalized growth (locus YNL298W, strain CLA4, active compounds read low): 0.997
- normalized growth (locus YNL307C, strain MCK1, active compounds read low): 0.975
- normalized growth (locus YNR052C, strain pop2, active compounds read low): 0.961
- normalized growth (locus YOL006C, strain TOP1, active compounds read low): 1.2
- normalized growth (locus YOL012C, strain htz1): 1.41
- normalized growth (locus YOL147C, strain pex11, active compounds read low): 0.989
- normalized growth [4]: 1.01
- normalized growth (locus YOR069W, strain VPS5, active compounds read low): 0.99
- normalized growth (locus YOR136W, strain idh2, active compounds read low): 0.975
- normalized growth (locus YOR144C, strain elg1, active compounds read low): 0.97
- normalized growth (locus YOR184W, strain ser1, active compounds read low): 1.04
- normalized growth (locus YOR316C, strain cot1, active compounds read low): 0.978
- normalized growth (locus YPL055C, strain LGE1, active compounds read low): 1.03
- normalized growth (locus YPL241C, strain CIN2, active compounds read low): 0.984
- normalized growth (locus YPR119W, strain clb2, active compounds read low): 0.971
- normalized growth (locus YPR141C, strain kar3, active compounds read low): 0.975
- normalized growth (locus YPR163C, strain tif3, active compounds read low): 0.982
- normalized growth (locus YPR167C, strain met16, active compounds read low): 0.967
- normalized growth (strain wtn01, active compounds read low): 1.01

SMILES: CC12CC[C@@H](O)CC1=CC[C@@H]1C2CCC2(C)C(=O)CC[C@@H]12 (some centres undefined)
- normalized growth (locus YAR019C, strain CDC15, active compounds read low): 1.01
- normalized growth (locus YBL105C, strain PKC1, active compounds read low): 1.01
- normalized growth (locus YBR135W, strain CKS1, active compounds read low): 1.02
- normalized growth (locus YBR136W, strain MEC1, active compounds read low): 1.01
- normalized growth (locus YBR160W, strain CDC28, active compounds read low): 1.02
- normalized growth (locus YDL017W, strain CDC7, active compounds read low): 1.02
- normalized growth (locus YDL028C, strain MPS1, active compounds read low): 1.02
- normalized growth [1]: 1
- normalized growth (locus YDL108W, strain KIN28, active compounds read low): 1.01
- normalized growth (locus YDL132W, strain cdc53, active compounds read low): 1.02
- normalized growth (locus YDL214C, strain PRR2, active compounds read low): 0.915
- normalized growth (locus YDR052C, strain DBF4, active compounds read low): 1.01
- normalized growth (locus YDR054C, strain cdc34, active compounds read low): 1.01
- normalized growth (locus YDR226W, strain ADK1, active compounds read low): 1.01
- normalized growth (locus YDR477W, strain SNF1, active compounds read low): 0.909
- normalized growth (locus YER123W, strain YCK3, active compounds read low): 0.822
- normalized growth (locus YER133W, strain GLC7, active compounds read low): 0.915
- normalized growth (locus YFL009W, strain cdc4, active compounds read low): 1.02
- normalized growth (locus YFL029C, strain CAK1, active compounds read low): 1.01
- normalized growth (locus YFR003C, strain YPI1, active compounds read low): 1.01
- normalized growth (locus YFR019W, strain FAB1, active compounds read low): 0.801
- normalized growth (locus YFR028C, strain CDC14, active compounds read low): 1.01
- normalized growth (locus YGR040W, strain KSS1, active compounds read low): 0.889
- normalized growth (locus YGR052W, strain FMP48, active compounds read low): 0.924
- normalized growth (locus YGR092W, strain DBF2, active compounds read low): 0.695
- normalized growth [2]: 0.787 (active)
- normalized growth (locus YHR079C, strain IRE1, active compounds read low): 0.96
- normalized growth (locus YHR082C, strain KSP1, active compounds read low): 0.95
- normalized growth (locus YHR205W, strain SCH9, active compounds read low): 0.852
- normalized growth (locus YIL147C, strain SLN1, active compounds read low): 1.01
- normalized growth [3]: 0.815
- normalized growth (locus YJL128C, strain PBS2, active compounds read low): 0.973
- normalized growth (locus YJL157C, strain FAR1, active compounds read low): 0.893
- normalized growth (locus YJR016C, strain ILV3, active compounds read low): 1.02
- normalized growth (locus YJR066W, strain TOR1 (second series), active compounds read low): 0.848
- normalized growth (locus YJR066W, strain TOR1, active compounds read low): 0.901
- normalized growth (locus YKL048C, strain ELM1, active compounds read low): 0.957
- normalized growth (locus YKL067W, strain YNK1, active compounds read low): 0.924
- normalized growth (locus YKL101W, strain HSL1, active compounds read low): 0.913
- normalized growth (locus YKL193C, strain SDS22, active compounds read low): 1.01
- normalized growth (locus YKL203C, strain TOR2, active compounds read low): 0.92
- normalized growth (locus YLR113W, strain HOG1, active compounds read low): 0.996
- normalized growth (locus YLR133W, strain CKI1, active compounds read low): 0.904
- normalized growth (locus YLR403W, strain SFP1, active compounds read low): 0.801
- normalized growth (locus YML070W, strain DAK1, active compounds read low): 0.903
- normalized growth (locus YMR001C, strain CDC5, active compounds read low): 1
- normalized growth (locus YMR205C, strain PFK2 (second series), active compounds read low): 0.916
- normalized growth (locus YMR277W, strain FCP1, active compounds read low): 1.01
- normalized growth (locus YNL006W, strain LST8, active compounds read low): 1.02
- normalized growth (locus YNL020C, strain ARK1, active compounds read low): 0.908
- normalized growth (locus YNL161W, strain CBK1, active compounds read low): 1.02
- normalized growth (locus YNL183C, strain NPR1, active compounds read low): 0.95
- normalized growth (locus YNL207W, strain RIO2, active compounds read low): 1.01
- normalized growth (locus YNL222W, strain SSU72, active compounds read low): 1.02
- normalized growth (locus YNL307C, strain MCK1 (second series), active compounds read low): 0.787
- normalized growth (locus YOL078W, strain AVO1, active compounds read low): 1
- normalized growth (locus YOL136C, strain PFK27, active compounds read low): 0.838
- normalized growth [4]: 0.861
- normalized growth (locus YOR119C, strain RIO1, active compounds read low): 0.938
- normalized growth (locus YOR231W, strain MKK1, active compounds read low): 0.912
- normalized growth (locus YOR329C, strain SCD5, active compounds read low): 1.02
- normalized growth (locus YPL031C, strain PHO85, active compounds read low): 0.899
- normalized growth (locus YPL153C, strain RAD53, active compounds read low): 0.921
- normalized growth (locus YPL204W, strain HRR25, active compounds read low): 0.853
- normalized growth (locus YPL209C, strain IPL1, active compounds read low): 1.02
- normalized growth (locus YPL256C, strain CLN2, active compounds read low): 1.07
- normalized growth (locus YPR025C, strain CCL1, active compounds read low): 1.02
- normalized growth (locus YPR106W, strain ISR1, active compounds read low): 0.998
- normalized growth (locus YPR111W, strain DBF20, active compounds read low): 1
- normalized growth (strain NNK1, active compounds read low): 1
- normalized growth (strain TSCII, active compounds read low): 1.01
